Test results: PubChem BioAssay AID1159580 (chemical genetic matrix, 2015)
Among all 5,500 compounds or so, about 2,000 (36%) were called active. Not shown: some 18% with an inconclusive outcome. Rule as the data show it: active = normalized growth mostly below about 0.91 (no sharp cut-off); inconclusive = no clear call, values can overlap the other calls; inactive = mostly above about 0.92. The list shows a part of the results.

Assay: chemical genetic growth profiling, strain panel (AID 1159580);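 also: tested at 20 µM; growth read once vehicle control cultures reached saturation at 30 °C; 1 = growth at the plate median or of vehicle wells; lower values mean less growth of the strain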
Conditions: S. cerevisiae deletion strains, growth OD

Measured: normalized growth

CC(C)(C)C(=O)C(Oc1ccc(Cl)cc1)n1cncn1 (stereo not given)
active: locus YAL021C, strain ccr4, hits give low values 0.639 | locus YAL026C, strain drs2, hits give low values 0.081 | locus YAL030W, strain snc1, hits give low values 0.133 | locus YBL061C, strain skt5, hits give low values 0.136 | locus YBR009C, strain hhf1, hits give low values 0.133 | locus YBR023C, strain chs3, hits give low values 0.131 | locus YBR171W, strain sec66, hits give low values 0.591 | locus YBR231C, strain swc5, hits give low values 0.119 | locus YBR279W, strain paf1, hits give low values 0.198 | locus YCL011C, strain gbp2, hits give low values 0.124 | locus YCL016C, strain dcc1, hits give low values 0.129 | locus YCL061C, strain MRC1, hits give low values 0.203 | locus YCL069W, strain vba3, hits give low values 0.106 | locus YCR088W, strain abp1, hits give low values 0.25 | locus YDL005C, strain med2, hits give low values 0.565 | locus YDL040C, strain nat1, hits give low values 0.272 | locus YDR001C, strain nth1, hits give low values 0.221 | locus YDR069C, strain doa4, hits give low values 0.655 | locus YDR137W, strain rgp1, hits give low values 0.779 | locus YDR159W, strain sac3, hits give low values 0.171 | locus YDR195W, strain ref2 0.573 | locus YDR297W, strain sur2, hits give low values 0.19 | locus YDR334W, strain swr1, hits give low values 0.141 | locus YDR335W, strain msn5, hits give low values 0.223 | locus YDR392W, strain spt3, hits give low values 0.104 | locus YEL003W, strain gim4, hits give low values 0.154 | locus YEL037C, strain rad23, hits give low values 0.268 | locus YEL061C, strain CIN8 (second series), hits give low values 0.139 | locus YER015W, strain faa2, hits give low values 0.201 | locus YER016W, strain bim1, hits give low values 0.187 | locus YER111C, strain swi4, hits give low values 0.758 | locus YER155C, strain BEM2 (second series), hits give low values 0.746 | locus YFR010W, strain ubp6, hits give low values 0.558 | locus YGL173C, strain kem1, hits give low values 0.701 | locus YGL227W, strain vid30, hits give low values 0.158 | locus YGL240W, strain doc1, hits give low values 0.714 | locus YGL253W, strain hxk2, hits give low values 0.0776 | locus YHR013C, strain ard1, hits give low values 0.162 | locus YHR027C, strain rpn1, hits give low values 0.337 | locus YHR030C, strain SLT2, hits give low values 0.113 | locus YHR079C, strain IRE1, hits give low values 0.264 | locus YHR142W, strain chs7, hits give low values 0.107 | locus YJL092W, strain hpr5, hits give low values 0.177 | locus YJL095W, strain BCK1 (second series), hits give low values 0.0779 | locus YJL095W, strain BCK1, hits give low values 0.129 | locus YJL115W, strain asf1, hits give low values 0.396 | locus YJL129C, strain trk1, hits give low values 0.183 | locus YJL154C, strain vps35, hits give low values 0.409 | locus YJL164C, strain tpk1, hits give low values 0.11 | locus YJL166W, strain qcr8, hits give low values 0.109 | locus YJL187C, strain SWE1, hits give low values 0.135 | locus YJR066W, strain TOR1, hits give low values 0.14 | locus YKL160W, strain elf1, hits give low values 0.112 | locus YKR026C, strain gcn3, hits give low values 0.47 | locus YKR091W, strain srl3, hits give low values 0.247 | locus YLL001W, strain dnm1, hits give low values 0.168 | locus YLL026W, hits give low values 0.0984 | locus YLL041C, strain sdh2, hits give low values 0.159 | locus YLR027C, strain aat2, hits give low values 0.115 | locus YLR113W, strain HOG1, hits give low values 0.308 | locus YLR221C, strain rsa3, hits give low values 0.118 | locus YLR258W, strain gsy2, hits give low values 0.133 | locus YLR262C, strain YPT6 (second series), hits give low values 0.66 | locus YLR320W, strain mms22, hits give low values 0.125 | locus YLR342W, strain FKS1, hits give low values 0.155 | locus YLR357W, strain rsc2, hits give low values 0.513 | locus YLR370C, strain arc18, hits give low values 0.184 | locus YLR384C, strain iki3, hits give low values 0.672 | locus YML120C, strain ndi1, hits give low values 0.153 | locus YMR058W, strain fet3, hits give low values 0.184 | locus YMR125W, strain sto1, hits give low values 0.147 | locus YMR129W, hits give low values 0.161 | locus YMR205C, strain PFK2, hits give low values 0.172 | locus YMR231W, strain pep5, hits give low values 0.805 | locus YNL071W, strain lat1, hits give low values 0.0893 | locus YNL183C, strain NPR1, hits give low values 0.178 | locus YNL209W, strain ssb2, hits give low values 0.394 | locus YNL248C, strain rpa49, hits give low values 0.142 | locus YNL322C, strain KRE1 (second series), hits give low values 0.228 | locus YNR049C, strain mso1, hits give low values 0.159 | locus YOR001W, strain rrp6, hits give low values 0.181 | locus YOR070C, strain gyp1, hits give low values 0.0975 | locus YOR080W, strain dia2, hits give low values 0.259 | locus YOR083W, strain WHI5, hits give low values 0.257 | locus YOR106W, strain vam3, hits give low values 0.211 | locus YOR231W, strain MKK1, hits give low values 0.273 | locus YOR265W, strain rbl2, hits give low values 0.164 | locus YOR270C, strain vph1, hits give low values 0.123 | locus YOR290C, strain snf2, hits give low values 0.153 | locus YPL051W, strain arl3, hits give low values 0.357 | locus YPL078C, strain atp4, hits give low values 0.203 | locus YPL106C, strain sse1, hits give low values 0.156 | locus YPL240C, strain hsp82, hits give low values 0.166 | locus YPL256C, strain CLN2, hits give low values 0.357
inactive: locus YGL167C, strain pmr1, hits give low values 0.923
